From paper PMC4336329 (PLoS ONE, 2015)
Out of some 310,000 compounds screened, about 14,000 (4.5%) showed an effect of 50% or more. The effect is printed as a negative number. This excerpt belongs to a sample that is enriched for strong results.

Target: human ether-à-go-go-related gene (hERG) potassium channel (human, UniProt Q12809)
Assay: primary screen, population patch clamp on CHO cells stably expressing hERG; higher = less effect of the substance
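Also: peak tail current of the secondary pulse compared with the same well before compound.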

Sequence of human ether-à-go-go-related gene (hERG) potassium channel (Q12809 whole entry, looked up): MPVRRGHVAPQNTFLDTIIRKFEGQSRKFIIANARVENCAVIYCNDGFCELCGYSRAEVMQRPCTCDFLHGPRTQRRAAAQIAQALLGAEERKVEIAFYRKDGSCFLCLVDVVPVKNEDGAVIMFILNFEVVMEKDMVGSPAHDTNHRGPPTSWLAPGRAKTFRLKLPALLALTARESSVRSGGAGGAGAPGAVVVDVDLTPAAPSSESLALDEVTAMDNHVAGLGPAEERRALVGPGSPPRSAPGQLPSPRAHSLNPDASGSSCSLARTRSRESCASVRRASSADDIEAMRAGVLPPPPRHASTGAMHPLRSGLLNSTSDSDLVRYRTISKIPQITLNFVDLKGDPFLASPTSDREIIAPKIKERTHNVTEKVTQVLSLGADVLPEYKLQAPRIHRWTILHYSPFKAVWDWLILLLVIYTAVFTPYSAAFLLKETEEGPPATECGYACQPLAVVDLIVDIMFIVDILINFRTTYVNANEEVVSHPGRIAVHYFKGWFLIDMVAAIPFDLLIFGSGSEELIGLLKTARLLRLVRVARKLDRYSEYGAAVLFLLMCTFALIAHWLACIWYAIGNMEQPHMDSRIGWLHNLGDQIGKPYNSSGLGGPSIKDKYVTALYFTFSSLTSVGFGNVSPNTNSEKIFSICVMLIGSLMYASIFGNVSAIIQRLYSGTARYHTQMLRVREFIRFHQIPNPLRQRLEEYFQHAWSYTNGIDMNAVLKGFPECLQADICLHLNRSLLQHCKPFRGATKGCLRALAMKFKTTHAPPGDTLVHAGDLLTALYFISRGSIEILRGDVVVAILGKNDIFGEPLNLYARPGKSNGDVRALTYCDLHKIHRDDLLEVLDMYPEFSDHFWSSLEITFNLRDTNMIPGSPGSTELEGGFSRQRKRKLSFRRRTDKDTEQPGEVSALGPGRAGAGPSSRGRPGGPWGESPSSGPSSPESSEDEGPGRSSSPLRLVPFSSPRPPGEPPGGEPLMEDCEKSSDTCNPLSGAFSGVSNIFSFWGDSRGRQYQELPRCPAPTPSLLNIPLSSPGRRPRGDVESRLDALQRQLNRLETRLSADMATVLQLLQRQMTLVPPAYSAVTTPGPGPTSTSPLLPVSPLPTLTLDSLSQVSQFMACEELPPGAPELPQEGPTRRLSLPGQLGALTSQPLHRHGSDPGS

Row | Compound | hERG current change (%, negative = inhibition) at 10uM [%]
1 | COc1ccc(N2C(=O)NC(=O)/C(=C/c3cccc(OC(=O)c4cccs4)c3)C2=O)cc1Cl | -2.57
2 | CCOc1ccc(CN(C)C(C)C(=O)NCCc2ccc(F)cc2)cc1 (stereo not shown) | -71.5
3 | COc1cccc(C(=O)/C=C/c2ccc(N3CCCCC3)c([N+](=O)[O-])c2)c1 | -3.01
4 | O=C(NCc1nc2ccccc2[nH]1)C1=C[C@@H](c2csc3ccccc23)C[C@@H](OCCCCO)O1 | -29.6
5 | COc1ccc(/C(C)=N/NC(=O)C2C3CCCCC32)c(OC)c1 (stereo not shown) | -0.79
6 | CCOc1ccc(S(=O)(=O)N(C)CC(=O)NCc2ccc3c(c2)OCO3)cc1 | -64.4
7 | CCn1cc(C(=O)N2CCN(c3cccc(C)c3C)CC2)c(=O)c2ccc(C)nc21 | -12.9
8 | COCCN(C(=S)Nc1cccc(Cl)c1C)C(C)c1ccco1 (stereo not shown) | -15.4
9 | Cn1c(CN2CCCC2)nc2cc(NC(=O)c3ccco3)ccc21 | 7.42
10 | Cc1cccc(C)c1OC(=O)Cc1ccccc1[N+](=O)[O-] | -4.62
11 | CCN(CC(=O)NCc1ccc(Cl)cc1)C(=O)/C=C/c1cc(OC)c(OC)c(OC)c1 | 3.83
12 | CC(=O)N1CCc2cc(N=NC3=C(O)CCCC3=O)ccc21 | 9.61
13 | CCOC(=O)C1(CCOc2ccccc2)CCN(Cc2cnc(C)[nH]2)CC1 | -48.3
14 | COCCNc1nc(CSc2ccccc2)nc2sc(C)c(C)c12 | -5.97
15 | CC(C)(CNC(=O)c1ccc(Cl)c(S(=O)(=O)N2CCc3ccccc3C2)c1)N1CCOCC1 | -50.3
16 | O=S(=O)(c1ccc(F)cc1)N1CCC(O)(c2ccc3c(c2)OCO3)CC1 | -42
17 | CCCCc1ccc(N/C(N)=N/c2nc(C)cc(C)n2)cc1 | -70.1

Row | Compound | hERG current change (%, negative = inhibition) at 10uM [%]
18 | Cc1cccc2sc(N(CCCN(C)C)C(=O)c3ccc(C(=O)c4ccccc4)cc3)nc12 | -53.2
19 | CCCCCn1c(NCc2ccco2)nc2ccccc21 | -74.8
20 | CCCN(CCC)CC(O)Cn1cc(/C=C/C(=O)c2cccs2)c2ccccc21 (stereo not shown) | -30.7
21 | CS(=O)(=O)CCC(C(=O)OCc1ccc(Br)cc1)N1C(=O)c2ccccc2C1=O (stereo not shown) | -0.0845
22 | CN(CC(=O)NCc1ccc(F)cc1)Cc1ccc(Br)cc1 | -35.5
23 | CCOC(=O)c1c(C)[nH]c(C2=NNC(=NC3CC3)SC2)c1C | -30.1
24 | Fc1ccc(Cn2nnnc2CN2CCN(C3CCCCC3)CC2)cc1 | -45.4
25 | CCOC(=O)c1ccc(CN2Cc3ccccc3C2=O)cc1 | 2.17
26 | CCc1cc(=O)oc2cc(OC(C)C(=O)NCc3ccccn3)ccc12 (stereo not shown) | 14.4
27 | O=C(O)COc1cccc(/C=C2/SC(=S)N(Cc3ccccc3)C2=O)c1 | 0.27
28 | CCN1CCN(c2nc3c(C)cccn3c(=O)c2/C=C(\C#N)S(=O)(=O)c2ccc(C)cc2)CC1 | -62.9
29 | COc1cc(OC)cc(C(=O)N2CCC(C(=O)Nc3ccc4c(c3)OCCO4)CC2)c1 | 2.48
30 | Cc1ccc(OC(C)C(=O)N2CC(=O)Nc3ccccc32)c(C)c1 (stereo not shown) | 2.56
31 | COc1ccc(NC(=O)COc2cccc(-n3cnnn3)c2)cc1Cl | 24
32 | CC(C)Cc1ccc(C(C)C(=O)OCC(=O)c2c[nH]c3ccccc23)cc1 (stereo not shown) | 3.98
33 | CCCCN(CC)c1nc(N)c(C#N)c(CC#N)c1C#N | -24.9
34 | Cc1sc2ncnc(OCC(=O)N3CCN(C(=O)c4ccco4)CC3)c2c1C | -30.8
